Source: paper PMC11102866, “Nucleosome-bound NR5A2 structure reveals pioneer factor mechanism by DNA minor groove anchor competition”

B1: 114 (nucleosome)
DNA 1: ATCCTGGAGAATCCCGGTGCCGAGGCCGCTCAATTGGTCGTAGACAGCTCTAGCACCGCTTAAACGCACGTACGCGCTGTCCCCCGCGTTTTAACCGCCAAGGGGATTACTCCCTATCAAGGCCACACGTGTCAGATATATACATCCTGTGAT
DNA 2: ATCACAGGATGTATATATCTGACACGTGTGGCCTTGATAGGGAGTAATCCCCTTGGCGGTTAAAACGCGGGGGACAGCGCGTACGTGCGTTTAAGCGGTGCTAGAGCTGTCTACGACCAATTGAGCGGCCTCGGCACCGGGATTCTCCAGGAT
modifications: reconstituted with mouse histones H2A, H2B, H3.3 and H4
B2: 14 (nucleosome)
DNA 1: ATCCTGGAGAATCCCGTCAAGGCCACCGCTCAATTGGTCGTAGACAGCTCTAGCACCGCTTAAACGCACGTACGCGCTGTCCCCCGCGTTTTAACCGCCAAGGGGATTACTCCCTAGTCTCCAGGCACGTGTCAGATATATACATCCTGTGAT
DNA 2: ATCACAGGATGTATATATCTGACACGTGCCTGGAGACTAGGGAGTAATCCCCTTGGCGGTTAAAACGCGGGGGACAGCGCGTACGTGCGTTTAAGCGGTGCTAGAGCTGTCTACGACCAATTGAGCGGTGGCCTTGACGGGATTCTCCAGGAT
modifications: reconstituted with mouse histones H2A, H2B, H3.3 and H4
B3: 126 (nucleosome)
DNA 1: ATCCTGGAGAATCCCGGTGCCGAGGCCGCTCAATTGGTCGTAGACAGCTCTAGCACCGCTTAAACGCACGTACGCGCTGTCCCCCGCGTTTTAACCGCCAAGGGGATTACTCCCTAGTCTCCAGGCACTCAAGGCCAATATACATCCTGTGAT
DNA 2: ATCACAGGATGTATATTGGCCTTGAGTGCCTGGAGACTAGGGAGTAATCCCCTTGGCGGTTAAAACGCGGGGGACAGCGCGTACGTGCGTTTAAGCGGTGCTAGAGCTGTCTACGACCAATTGAGCGGCCTCGGCACCGGGATTCTCCAGGAT
modifications: reconstituted with mouse histones H2A, H2B, H3.3 and H4
B4: 115 (nucleosome)
DNA 1: ATCCTGGAGAATCCCGGTGCCGAGGCCGCTCAATTGGTCGTAGACAGCTCTAGCACCGCTTAAACGCACGTACGCGCTGTCCCCCGCGTTTTAACCGCCAAGGGGATTACTCCCTAGTCAAGGCCAACGTGTCAGATATATACATCCTGTGAT
DNA 2: ATCACAGGATGTATATATCTGACACGTTGGCCTTGACTAGGGAGTAATCCCCTTGGCGGTTAAAACGCGGGGGACAGCGCGTACGTGCGTTTAAGCGGTGCTAGAGCTGTCTACGACCAATTGAGCGGCCTCGGCACCGGGATTCTCCAGGAT
modifications: reconstituted with mouse histones H2A, H2B, H3.3 and H4
B5: 121 (nucleosome)
DNA 1: ATCCTGGAGAATCCCGGTGCCGAGGCCGCTCAATTGGTCGTAGACAGCTCTAGCACCGCTTAAACGCACGTACGCGCTGTCCCCCGCGTTTTAACCGCCAAGGGGATTACTCCCTAGTCTCCATCAAGGCCACAGATATATACATCCTGTGAT
DNA 2: ATCACAGGATGTATATATCTGTGGCCTTGATGGAGACTAGGGAGTAATCCCCTTGGCGGTTAAAACGCGGGGGACAGCGCGTACGTGCGTTTAAGCGGTGCTAGAGCTGTCTACGACCAATTGAGCGGCCTCGGCACCGGGATTCTCCAGGAT
modifications: reconstituted with mouse histones H2A, H2B, H3.3 and H4
B6: 120 (nucleosome)
DNA 1: ATCCTGGAGAATCCCGGTGCCGAGGCCGCTCAATTGGTCGTAGACAGCTCTAGCACCGCTTAAACGCACGTACGCGCTGTCCCCCGCGTTTTAACCGCCAAGGGGATTACTCCCTAGTCTCCTCAAGGCCATCAGATATATACATCCTGTGAT
DNA 2: ATCACAGGATGTATATATCTGATGGCCTTGAGGAGACTAGGGAGTAATCCCCTTGGCGGTTAAAACGCGGGGGACAGCGCGTACGTGCGTTTAAGCGGTGCTAGAGCTGTCTACGACCAATTGAGCGGCCTCGGCACCGGGATTCTCCAGGAT
modifications: reconstituted with mouse histones H2A, H2B, H3.3 and H4
B7: 117 (nucleosome)
DNA 1: ATCCTGGAGAATCCCGGTGCCGAGGCCGCTCAATTGGTCGTAGACAGCTCTAGCACCGCTTAAACGCACGTACGCGCTGTCCCCCGCGTTTTAACCGCCAAGGGGATTACTCCCTAGTCTCAAGGCCAGTGTCAGATATATACATCCTGTGAT
DNA 2: ATCACAGGATGTATATATCTGACACTGGCCTTGAGACTAGGGAGTAATCCCCTTGGCGGTTAAAACGCGGGGGACAGCGCGTACGTGCGTTTAAGCGGTGCTAGAGCTGTCTACGACCAATTGAGCGGCCTCGGCACCGGGATTCTCCAGGAT
modifications: reconstituted with mouse histones H2A, H2B, H3.3 and H4
B8: 119 (nucleosome)
DNA 1: ATCCTGGAGAATCCCGGTGCCGAGGCCGCTCAATTGGTCGTAGACAGCTCTAGCACCGCTTAAACGCACGTACGCGCTGTCCCCCGCGTTTTAACCGCCAAGGGGATTACTCCCTAGTCTCTCAAGGCCAGTCAGATATATACATCCTGTGAT
DNA 2: ATCACAGGATGTATATATCTGACTGGCCTTGAGAGACTAGGGAGTAATCCCCTTGGCGGTTAAAACGCGGGGGACAGCGCGTACGTGCGTTTAAGCGGTGCTAGAGCTGTCTACGACCAATTGAGCGGCCTCGGCACCGGGATTCTCCAGGAT
modifications: reconstituted with mouse histones H2A, H2B, H3.3 and H4

What follows are binders tested against NR5A2 wild type;histone octamer (Homo sapiens;, UniProt O00482;C0HKE1;Q6ZWY9;P84244;P62806 1-541;2-130;2-126;2-136;2-103, |) (assay: SeEN-seq (EMSA of nucleosome library followed by sequencing); 0.8 uM human NR5A2; 20 mM Tris-HCl pH 7.5, 120 mM NaCl, 1 mM MgCl2, 10 uM ZnCl2, 1 mM DTT, 100 ug/ml BSA, room temperature, 30 min; 0.1 uM nucleosome library; high values mean tight binding).
For B1, the binding signal was 1.13 log2 enrichment (bound/unbound, relative to Widom 601). For B2, the binding signal was 3.44 log2 enrichment (bound/unbound, relative to Widom 601). With B3 the binding signal was 4.66 log2 enrichment (bound/unbound, relative to Widom 601). B4 was tested, and the binding signal was 0.998 log2 enrichment (bound/unbound, relative to Widom 601). B5 was tested, and the binding signal was 0.664 log2 enrichment (bound/unbound, relative to Widom 601). With B6 the binding signal was 0.677 log2 enrichment (bound/unbound, relative to Widom 601). With B7 the binding signal was 1.13 log2 enrichment (bound/unbound, relative to Widom 601). B8 was tested, and the binding signal was 0.607 log2 enrichment (bound/unbound, relative to Widom 601).

Each binder was assayed against mouse Nr5a2 wild type;histone octamer (Mus musculus;, UniProt P45448;C0HKE1;Q6ZWY9;P84244;P62806 1-560;2-130;2-126;2-136;2-103, |) (assay: SeEN-seq (EMSA of nucleosome library followed by sequencing); 1.2 uM mouse Nr5a2; 20 mM Tris-HCl pH 7.5, 120 mM NaCl, 1 mM MgCl2, 10 uM ZnCl2, 1 mM DTT, 100 ug/ml BSA, room temperature, 30 min; 0.1 uM nucleosome library; high values mean tight binding).
With B1 the binding signal was 1.08 log2 enrichment (bound/unbound, relative to Widom 601). B2 was tested, and the binding signal was 2.91 log2 enrichment (bound/unbound, relative to Widom 601). In the case of B3, the binding signal is reported as 3.59 log2 enrichment (bound/unbound, relative to Widom 601). For B4, the binding signal was 1.02 log2 enrichment (bound/unbound, relative to Widom 601). B5 was tested, and the binding signal was 0.599 log2 enrichment (bound/unbound, relative to Widom 601). In the case of B6, the binding signal is reported as 0.768 log2 enrichment (bound/unbound, relative to Widom 601). For B7, the binding signal was 1.34 log2 enrichment (bound/unbound, relative to Widom 601). B8 was tested, and the binding signal was 0.776 log2 enrichment (bound/unbound, relative to Widom 601).
